Screening data from PubChem.
HIF-2a block = HIF-2a reporter inhibitors, primary screen, luminescence, 786-0 RCC cells; 786-0 RCC cells HIF-2a reporter, luciferase luminescence, overnight; inhibition, % at 18.8 µM; 360,000 tested, 0.72% active; AID 624352, 2012;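 active = inhibition of the luminescence signal of 40% or more relative to plate controls, in a single-dose primary screen at 18.75 µM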
Peg3 prom inh = Peg3 promoter-driven luciferase inhibitors, primary screen, cell-based, HeLa, luciferase luminescence; inhibition, % at 20 µM; HeLa PEG-Prom luciferase reporter, overnight; 360,000 tested, 1.7% active;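 active = inhibition of at least 50% at 20 µM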
LMP1 NFkB inh = EBV LMP1-driven NF-kappaB luciferase reporter inhibitors, primary screen, cell-based, luminescence, single point; LMP1-induced NF-kappaB luciferase reporter cells; inhibition, % at 12.5 µM; 350,000 tested, 0.69% active; AID 504558, 2011; in the data active = inhibition above about 41%;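 also: 0% = neutral control wells and 100% = reference inhibitor control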
KKLEB tox = cytotoxicity in KKLEB CF airway cells, primary screen, cytotoxicity control for CF NF-kB inhibitor project, cell-based, uHTS, fluorescence assay plates; 360,000 tested, 0.36% active; KKLEB CF airway cells viability, ATPlite luminescence, overnight; active compounds read low; cells stimulated with P. aeruginosa culture filtrate; activity change (cytotoxicity), % at 5 µM;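 active = corrected activity change at or below -50% at 5 µM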
Shn3 3UTR inh = reduction of Shn3 3'UTR firefly luciferase signal, primary screen, Schnurri-3 inhibitor project, cell-based, Clone20 osteoblasts, set 2 | 360,000 tested, 0.52% active | Clone20 osteoblast Shn3 3'UTR firefly luciferase, 24 h | inhibition, % at 12.5 µM | AID 588674, 2011;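 active = mean inhibition of at least 75% with every replicate also reaching 75%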;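 also: 0% = median of neutral control wells and 100% = pilot-screen positive control compound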
CF NFkB block = inhibitors of PAF-induced NF-kB signaling, primary screen, cell-based, GFP fluorescence, uHTS; 360,000 tested, 0.86% active; KKLEB NF-kB-GFP reporter, GFP fluorescence overnight; inhibition, % at 5 µM;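 active = at least 50% inhibition at 5 µM, scaled per plate between neutral and stimulator controls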;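 also: PAF is a Pseudomonas aeruginosa culture filtrate used as stimulus; plate controls were PAF-stimulated DMSO wells for no effect and unstimulated DMSO wells for full effect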
Mdm2-MdmX confirm = retested Mdm2-MdmX interaction blockers, confirmation, cell-based, luminescence, single concentration, set 2 | SaOS-2 split-luciferase Mdm2/MdmX complementation | 740 tested, 99% active | inhibition, % at 8 µM | shares compounds with HIF-2a block;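 active = mean inhibition of the luminescence signal across two replicates at or above 26 percent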
HIF-2a inh conf = HIF-2a reporter inhibitor retest, confirmation, luminescence, 786-0 RCC cells; shares compounds with HIF-2a block; HIF-2a luciferase reporter luminescence, overnight; inhibition, % at 18.8 µM; 1,800 tested, 56% active; AID 651580, 2012;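 active = mean inhibition across four replicates of at least 40 percent at the single tested concentration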
HIF-1a cs = HIF-1a luciferase reporter signal reduction – MiaPaCa-2 cells, single concentration, counter-screen for HIF-2a inhibitor project, confirmation; 1,800 tested, 72% active; shares compounds with HIF-2a block; MiaPaCa-2 HIF-1a luciferase reporter, desferoxamine, overnight; AID 651589, 2012; inhibition, % at 18.8 µM;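 active = mean inhibition of the reporter signal across four replicates at the single tested dose of 50% or more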
The depositor's hits bear a star; . = no result shown. Sampled rows, rich in hits. Any-hit rate of the full collection: about 2.9%.

SMILES | HIF-2a block | Peg3 prom inh | LMP1 NFkB inh | KKLEB tox | Shn3 3UTR inh | CF NFkB block | HIF-2a inh conf | HIF-1a cs | others
CC1(C(=O)NS(=O)(=O)C2CC2)CCN(C(=O)c2cccc(OC(F)(F)F)c2)C1 (stereo unspecified) | 14 | -4 | . | -5 | 1 | 14 | . | .
COc1ccc(C2c3ccc4ccccc4c3Oc3ncn(Cc4ccco4)c(=N)c32)cc1OC (stereo unspecified) | -9 | 42 | 5 | -10 | 39 | 37 | . | .
CCOc1ccc2nc(SCc3ccc(CC(=O)O)cc3)c(C#N)cc2c1 | 83* | 13 | 1 | -3 | -1 | 16 | 89* | 57*
Cn1c(=O)c2c(nc(CN3CCc4ccccc4C3)n2Cc2cccc(Cl)c2)n(C)c1=O | 43* | 41 | -15 | -2 | 26 | 40 | 15 | 76*
N=c1c2c(-c3ccccc3)c(-c3ccccc3)n(Cc3ccco3)c2ncn1CCCn1ccnc1 | 69* | 66* | -51 | -20 | 11 | 21 | 16 | 74*
COCCCN(C(=O)c1ccc(N2CCCC2=O)cc1)c1c(N)n(Cc2ccccc2)c(=O)[nH]c1=O | 22 | -6 | -1 | 4 | -4 | -5 | . | .
Cc1ccc(S(=O)(=O)NCC(=O)OCC(=O)N(C)C2CCS(=O)(=O)C2)cc1 (stereo unspecified) | 7 | 5 | -7 | 0 | 7 | 16 | . | .
Cc1ccc(-c2nc3ncccc3o2)cc1NC(=O)c1cccs1 | -18 | -16 | 9 | 7 | -18 | -20 | . | .
CN(C)S(=O)(=O)c1ccc(C(=O)Nc2nnc(SCC(=O)NCC3CCCO3)s2)cc1 (stereo unspecified) | -24 | -3 | -6 | 5 | 7 | -21 | . | .
COc1ccc(C(=O)Cn2c(C(=O)/C=C/c3ccccc3)nc3ccccc32)cc1 | 40* | 35 | 7 | -14 | 102* | -4 | 3 | 102*
CC(=NNC(=S)Nc1cccc(Cl)c1)c1ccccn1 | 72* | 93* | 52* | -14 | 84 | 12 | -167 | 40
COC(=O)c1ccccc1NC(=O)CSc1nc(Nc2ccccc2)nc(N2CCOCC2)n1 | 41* | 23 | -6 | 2 | 22 | 23 | 28 | 70*
CCOc1ccc2[nH]c3c(=O)n(CCc4ccc(OC)cc4)cnc3c2c1 | 11 | 3 | 7 | 2 | 9 | 0 | . | .
Oc1ccc(-c2cc(-c3ccc(O)cc3)nc(-c3ccccc3)n2)cc1 | 66* | 31 | -1 | -2 | -3 | -10 | -32 | 104*
O=[N+]([O-])c1cc(Cl)c2cccnc2c1O | 9 | 34 | -10 | 11 | -10 | 3 | . | .
O=[N+]([O-])/C=C/c1cn(Cc2ccccc2)c2ccccc12 | 43* | 55* | 2 | -8 | 22 | -6 | 71* | 105*
C=CC(C)(C)c1c(O)c(CC=C(C)C)c(O)c2c(=O)c3ccc(O)c(O)c3oc12 | 10 | 61* | 34 | -7 | 89* | 54* | . | . | Mdm2-MdmX confirm=97*
CCCCn1c(N)c(N(CCOC)C(=O)COC(=O)COc2cc(C)c(Cl)cc2C(C)C)c(=O)[nH]c1=O | 20 | 0 | -6 | 2 | 1 | 17 | . | .
O=C(O)CCSc1ncnc2sc(-c3ccccc3)cc12 | 91* | 25 | 31 | -7 | 61 | 7 | 94* | 84*
O=c1cc(-c2cccc(F)c2)oc2ccccc12 | -176 | -110 | -10 | -4 | -15 | -29 | . | .
Cc1cccc(NC(=S)NNc2ncc(C(F)(F)F)cc2Cl)c1 | 50* | 21 | 14 | -5 | -7 | -1 | 57* | 17
